ssDAF12 agonist = S. stercoralis DAF-12 activation, primary screen. HEK293 ssDAF-12/GRIP1 lit1-tk-luc reporter, luminescence; % of 3 µM dafachronic acid response. activation, % at 6.8 µM. 370,000 tested, 1% active. AID 652126;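 active means activation above the mean over all tested compounds plus 3 SD, cut at about 0.9% in these data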;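 further: 0% = DMSO-only wells and 100% = 3 µM delta7-dafachronic acid wells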
DAX1 inh-1 = inhibitors of human orphan nuclear receptor DAX1 (NR0B1) | inhibition, % at 6.75 µM | 340,000 tested, 0.99% active | HEK293 Gal4-DAX1 luciferase reporter, luminescence | AID 504766 | P51843;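 active means inhibition above the mean over all tested compounds plus 3 SD, cut at about 4.2% in these data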;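 further: 0% = DAX1-transfected cells with DMSO and 100% = empty-vector control cells with DMSO; inhibition shows as a rise in luminescence from relieved DAX1 repression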
Target sequence (P51843 207-470 limits assumed): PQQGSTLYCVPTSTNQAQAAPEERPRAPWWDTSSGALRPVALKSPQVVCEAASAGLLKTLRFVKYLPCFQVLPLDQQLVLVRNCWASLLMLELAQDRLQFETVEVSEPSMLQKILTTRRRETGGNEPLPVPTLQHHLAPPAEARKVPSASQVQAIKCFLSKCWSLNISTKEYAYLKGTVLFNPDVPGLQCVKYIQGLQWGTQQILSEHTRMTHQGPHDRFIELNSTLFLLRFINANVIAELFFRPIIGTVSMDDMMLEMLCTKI
DAX1 inh-2 = inhibitors of DAX1 repression of SF-1 activated StAR promoter. AID 652010. 370,000 tested, 1.1% active. HEK293T StAR-luciferase reporter, SF-1/DAX-1 repression relief. inhibition, % at 6.8 µM;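 active means inhibition above the mean over all tested compounds plus 3 SD, cut at about 3.6% in these data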;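 further: 0% = DAX-1 cells with DMSO and 100% = cells lacking DAX-1 with DMSO; higher inhibition means more luminescence from relief of DAX-1 repression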
hgDAF-12 ag = agonists of H. glycines DAF-12 nuclear receptor. HEK293 GAL4-hgDAF12 UAS-luciferase reporter, agonist luminescence; normalized to butyrate control. activation, % at 6.8 µM. 370,000 tested, 1.8% active. AID 687014;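 active means activation above a cutoff set at the mean of all screened compounds plus 3 SD, cut at about 10% in these data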;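 further: 0% = DMSO wells and 100% = sodium butyrate wells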
hcDAF-12 act = activators of H. contortus DAF-12 nuclear receptor | 370,000 tested, 1.4% active | HEK293 hcDAF-12 lit1-tk-luc reporter, luminescence; 0% DMSO, 100% Δ7-dafachronic acid | activation, % at 6.8 µM;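 active means activation above the mean of all tested compounds plus 3 SD, cut at about 5.5% in these data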;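 further: 100% = response to 3 µM Δ7-dafachronic acid high control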
Active calls of the source: *. This is a sample that favours compounds with a hit; in the whole collection about 4.1% have one here.

What do the screens show for `O=C(/C=C/Nc1ccc(F)cc1)c1ccc(Br)cc1`?
ssDAF12 agonist: 0; DAX1 inh-1: 2; DAX1 inh-2: 3; hgDAF-12 ag: 11*; hcDAF-12 act: 3

What do the screens show for `O=c1c2c(nc3n1CCCCC3)sc1c(O)c(Br)ccc12`?
ssDAF12 agonist: 0; DAX1 inh-1: 2; DAX1 inh-2: 4.4*; hgDAF-12 ag: 6; hcDAF-12 act: 4

Results for CCOC(=O)C(=O)c1csc(NC(=O)CCSc2ccc(C)cc2)n1 ?
ssDAF12 agonist: -2; DAX1 inh-1: 4.4*; DAX1 inh-2: 0; hgDAF-12 ag: -4; hcDAF-12 act: -2

How did CC(=O)c1cc(-c2ccccc2S(=O)(=O)NC(C)(C)C)c(=O)n2c1CCC2 do in these assays?
ssDAF12 agonist: -1; DAX1 inh-2: -1; hgDAF-12 ag: 5; hcDAF-12 act: 0

How did CCn1nc(C(=O)OCC(=O)Nc2nc(-c3ccc(OC)cc3)cs2)c2ccccc2c1=O do in these assays?
ssDAF12 agonist: 0; DAX1 inh-1: 3; DAX1 inh-2: 1; hgDAF-12 ag: 11*; hcDAF-12 act: 2

How did COCC(C)NC(=O)NC(=O)c1ccc(Cl)cc1 (stereo unspecified) do in these assays?
ssDAF12 agonist: 1.1*; DAX1 inh-1: 0; DAX1 inh-2: 2; hgDAF-12 ag: 0; hcDAF-12 act: 0

What do the screens show for `COc1cccc(N2CCN(C(=O)c3ccc4nc(N5CCC(C)CC5)sc4c3)CC2)c1`?
ssDAF12 agonist: -1; DAX1 inh-2: 1; hgDAF-12 ag: 12*; hcDAF-12 act: 1

How did N#Cc1cc2c(nc1SCC(=O)Nc1nccs1)CCCCC2 do in these assays?
ssDAF12 agonist: 1.0*; DAX1 inh-1: 2; DAX1 inh-2: 7.7*; hgDAF-12 ag: 21*; hcDAF-12 act: 11*

Results for Nn1c(SCC(=O)NC2CCCCCC2)nnc1-c1ccco1 ?
ssDAF12 agonist: 0; DAX1 inh-1: -1; DAX1 inh-2: -1; hgDAF-12 ag: -4; hcDAF-12 act: -1

What do the screens show for `COc1cc(OC)cc(-c2cc3cc4c(cc3cn2)OCO4)c1`?
DAX1 inh-1: -1

Results for COc1ccc(OCc2cccc(C(=O)Nc3cc(C)on3)c2)cc1 ?
ssDAF12 agonist: 0; DAX1 inh-1: -4; DAX1 inh-2: 2; hgDAF-12 ag: 10; hcDAF-12 act: 4

What do the screens show for `Cc1cc(C)c(S(=O)(=O)N2C[C@H]3CON(C)[C@H]3C[C@H]2c2ccc(-n3ccnc3)cc2)c(C)c1`?
ssDAF12 agonist: -1; DAX1 inh-2: 0; hgDAF-12 ag: -3; hcDAF-12 act: -2

How did COc1ccc(OCc2cc(C(=O)N3CCCCCC3)no2)c(Cl)c1 do in these assays?
ssDAF12 agonist: 0; DAX1 inh-1: 1; DAX1 inh-2: 4.1*; hgDAF-12 ag: 9; hcDAF-12 act: -1

Results for CN(C)CCCN(C(=O)c1cc(-c2cccs2)nc2ccccc12)c1nc2c(F)cccc2s1 ?
ssDAF12 agonist: -1; DAX1 inh-1: 1; DAX1 inh-2: 4.1*; hgDAF-12 ag: 0; hcDAF-12 act: -1

How did Cc1cc(NC(=O)c2cc(-c3ccccc3C)nc3ccccc23)no1 do in these assays?
ssDAF12 agonist: 0; DAX1 inh-1: 0; DAX1 inh-2: 0; hgDAF-12 ag: -2; hcDAF-12 act: 5

How did COc1ccc(/C=C/C2=CC(C)(C)NC(=S)N2)cc1OC do in these assays?
ssDAF12 agonist: -1; DAX1 inh-1: -1; DAX1 inh-2: 0; hgDAF-12 ag: -3; hcDAF-12 act: -2

What do the screens show for `COc1ccc(-c2ccc(SCC(=O)NC3CCCCC3)nn2)cc1`?
ssDAF12 agonist: -1; DAX1 inh-1: 1; DAX1 inh-2: 0; hgDAF-12 ag: 3; hcDAF-12 act: -1

Results for Cc1cc(N2CCOCC2)ccc1/C=C\[N+](=O)[O-] ?
ssDAF12 agonist: 16*; DAX1 inh-1: -1; DAX1 inh-2: 0; hgDAF-12 ag: 4; hcDAF-12 act: 1

How did Cc1ccccc1CN1CCCCC(NC(=O)c2cc(-c3ccccc3)no2)C1=O (stereo unspecified) do in these assays?
ssDAF12 agonist: -1; DAX1 inh-2: -2; hgDAF-12 ag: -1; hcDAF-12 act: -1

How did Cc1cc(-c2nnc(CCC(=O)NCc3ccc(F)c(F)c3)o2)no1 do in these assays?
ssDAF12 agonist: 1.9*; DAX1 inh-1: 4.3*; DAX1 inh-2: 0; hgDAF-12 ag: 3; hcDAF-12 act: 0

What do the screens show for `Cc1cc(NC(=O)C2CC2)n(-c2nc3ccccc3s2)n1`?
ssDAF12 agonist: 0; DAX1 inh-1: 0; DAX1 inh-2: -1; hgDAF-12 ag: 10; hcDAF-12 act: 5.6*

Results for COC(=O)c1c(N=CN(C)C)c(C#N)c2n1CCCC2 ?
ssDAF12 agonist: -1; DAX1 inh-1: 6.0*; DAX1 inh-2: -1; hgDAF-12 ag: -2; hcDAF-12 act: -1

What do the screens show for `CS(=O)(=O)N[C@@H]1C[C@@H]2O[C@H](CO)CC[C@@H]2O[C@@H]1CCc1ccc(-c2ccccc2F)cc1`?
ssDAF12 agonist: -2; DAX1 inh-2: 0; hgDAF-12 ag: 1; hcDAF-12 act: -2

What do the screens show for `Cc1cc(Cl)ccc1Nc1ncccc1C(N)=O`?
ssDAF12 agonist: -1; DAX1 inh-1: 9.6*; DAX1 inh-2: 1; hgDAF-12 ag: 9; hcDAF-12 act: 2

How did C(=N/n1c2ccccc2c2ccccc21)/c1ccco1 do in these assays?
ssDAF12 agonist: -1; DAX1 inh-1: 1; DAX1 inh-2: 0; hgDAF-12 ag: 1; hcDAF-12 act: 1

Results for Clc1cccc(CN2CCN(c3ncc(Cc4ccccc4)cn3)CC2)c1Cl ?
ssDAF12 agonist: -2; DAX1 inh-2: -3; hgDAF-12 ag: -6; hcDAF-12 act: -3

What do the screens show for `CCCC(=O)OC12CCCN(C1)/C(=C/c1ccccc1)C2` (stereo unspecified)?
ssDAF12 agonist: -1; DAX1 inh-2: 2; hgDAF-12 ag: 4; hcDAF-12 act: 0

What do the screens show for `NC(=O)C1CCCN(C(=S)NCc2ccc3c(c2)OCO3)C1` (stereo unspecified)?
ssDAF12 agonist: -1; DAX1 inh-1: 0; DAX1 inh-2: 0; hgDAF-12 ag: 1; hcDAF-12 act: -1

What do the screens show for `Cc1nnc(C)n1N=Cc1ccc(O)cc1O`?
ssDAF12 agonist: -1; DAX1 inh-2: 1; hgDAF-12 ag: -2; hcDAF-12 act: 0

How did COc1ccccc1-c1nc(-c2ccc(Br)cc2)no1 do in these assays?
ssDAF12 agonist: 1.5*; DAX1 inh-1: 2; DAX1 inh-2: 1; hgDAF-12 ag: 9; hcDAF-12 act: 5.8*

Results for CSCCC(NC(N)=O)C(=O)Nc1ccc2ccccc2c1 (stereo unspecified) ?
ssDAF12 agonist: -2; DAX1 inh-1: 1; DAX1 inh-2: 0; hgDAF-12 ag: 0; hcDAF-12 act: -1

How did Cc1ccc(CSc2nnc(-c3ccccn3)n2Cc2cccs2)cc1 do in these assays?
ssDAF12 agonist: -1; DAX1 inh-2: -1; hgDAF-12 ag: 1; hcDAF-12 act: -2

Screens: PubChem, The Scripps Research Institute Molecular Screening Center
